The full list was thinned out, with hits kept by preference.
C diff HTS: C. difficile growth inhibitors, primary screen, HTS; Clostridium difficile clinical isolate growth, OD600, 24 h; stronger effect = lower value; growth activity, negative = inhibition, % at 16 µg/mL (by protocol); 0.25% of 86,000 active;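 active = mean growth activity at or below -80% and every replicate also at or below -80%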;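 note: 0% = DMSO wells and -100% = levofloxacin 16 µg/mL wells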
* hit, by the source's call; ! = a repeat was not active.

CCCNC(=O)N1CC2(CCN(CC3CCOCC3)CC2)c2c(n(C)c3cc(OC)ccc23)[C@@H]1CO was read as C diff HTS -6.7.
Screening CCC(=O)N(C)C[C@H]1Oc2cc(-c3ccc(F)cc3)ccc2S(=O)(=O)N([C@@H](C)CO)C[C@@H]1C returned C diff HTS 0.5.
Screening O=C(NCC[C@@H]1CC[C@H](NC(=O)C2CC2)[C@H](CO)O1)Nc1ccc(C(F)(F)F)cc1 returned C diff HTS -95.1*.
Screening COc1ccc(-c2ccc3c(c2)[C@H]2[C@H](CCN2C(=O)c2ccccc2F)[C@H](CO)N3C)cc1 returned C diff HTS -11.8.
Screening COc1cccc(S(=O)(=O)N[C@H]2CC[C@@H](CCn3cc(-c4ccc(F)cc4)nn3)O[C@H]2CO)c1 returned C diff HTS 9.6.
O=C(C1CCCC1)N1C[C@@H]2N[C@H](C1)C2c1ccc(/C=C/c2ccccc2)cc1 (stereo not given in full) was read as C diff HTS 4.5.
CC(C)NC(=O)Nc1ccc2c(c1)C(=O)N([C@H](C)CO)C[C@@H](C)[C@H](CN(C)S(=O)(=O)c1ccc(F)cc1)O2 was read as C diff HTS -2.9.
For N#Cc1ccc(-c2ccc3c(c2)[C@H]2[C@H](CCN2C(=O)c2ccc(F)cc2)[C@@H](CO)N3)cc1 the results were C diff HTS 11.4.
O=C(C[C@@H]1CC[C@@H]2[C@H](COC[C@H](O)CN2C(=O)Nc2ccc(C(F)(F)F)cc2)O1)NCC1CCCCC1 was read as C diff HTS -100.8*!.
C(=C\c1ccc(C2[C@@H]3CN(Cc4nccs4)C[C@H]2N3)cc1)/c1ccccc1 (stereo not given in full) was read as C diff HTS 46.9.
For OC[C@@H]1Nc2ccc(-c3ccccc3)cc2[C@@H]2[C@H]1CCN2Cc1ccccc1F the results were C diff HTS -7.4.
Screening CO[C@H]1CN(C)C(=O)c2ccc(NC(C)=O)cc2OC[C@H](C)N(Cc2ccccc2F)C[C@@H]1C returned C diff HTS 1.3.
For CN(C)CC(=O)N1CC2(C1)[C@@H](c1ccccc1)[C@@H](CO)N2C(=O)C1CC1 the results were C diff HTS 15.5.
C[C@@H]1CN([C@@H](C)CO)S(=O)(=O)c2ccc(C#C[C@@H](C)O)cc2O[C@H]1CN(C)Cc1ccc(-c2ccccc2)cc1 was read as C diff HTS 0.4.
COc1ccc(NC(=O)Nc2ccc3c(c2)C(=O)N([C@H](C)CO)C[C@H](C)[C@H](CN(C)Cc2ccc(C(F)(F)F)cc2)OCCCC[C@@H](C)O3)cc1 was read as C diff HTS 11.8.
For COCCNC(=O)C[C@H]1CC[C@H]2[C@H](COc3ccc(NC(C)=O)cc3C(=O)N2C)O1 the results were C diff HTS -1.3.
O=C(NC1CCCCC1)N[C@H]1CC[C@@H](CCNS(=O)(=O)c2ccc(F)cc2)O[C@@H]1CO was read as C diff HTS 0.9.
Screening N#Cc1ccc(-c2ccc(C3[C@@H]4CN(C(=O)Nc5ccc(C(F)(F)F)cc5)C[C@H]3N4)cc2)cc1 (stereo not given in full) returned C diff HTS -96.1*!.
O=C(C[C@H]1CC[C@H]2[C@@H](COC[C@@H](O)CN2C(=O)Nc2ccc(F)cc2)O1)NCC1CC1 was read as C diff HTS 1.6.
`c1cc(-c2ccc(C3[C@@H]4CN(Cc5nccs5)C[C@H]3N4)cc2)ccn1` (stereo not given in full) gave C diff HTS 4.9.
Screening O=C(C[C@@H]1CC[C@@H]2[C@H](COC[C@H](O)CN2C(=O)Nc2ccc(Cl)cc2)O1)NCC1CC1 returned C diff HTS 11.6.
`CC(=O)N1[C@H](CO)[C@H](c2ccccc2)[C@H]1CNC(=O)CN1CCOCC1` gave C diff HTS -6.9.
`COc1ccc(-c2ccc(C3[C@H]4CNC[C@@H]3N4C(=O)Nc3ccc(F)cc3)cc2)cc1` (stereo not given in full) gave C diff HTS 48.5.
C[C@@H]1CN([C@@H](C)CO)C(=O)c2cc(NC(=O)CCCN(C)C)ccc2O[C@@H](C)CCCCO[C@H]1CN(C)CC1CCCCC1 was read as C diff HTS 0.1.
Screening Cc1ccc(-c2ccc(C3[C@@H]4CN(Cc5cccnc5)C[C@H]3N4)cc2)cc1 (stereo not given in full) returned C diff HTS 3.1.
Screening CCC(=O)N1[C@@H]2c3ccc(C4=CCCC4)c(=O)n3C[C@@H]2[C@@H](CO)[C@@H]1C(=O)NCc1ccc(F)cc1 returned C diff HTS -0.7.
For Cc1ccc(-c2ccc(C3[C@@H]4CN(Cc5cccc(F)c5)C[C@H]3N4)cc2)cc1 (stereo not given in full) the results were C diff HTS -93.8*.
`CN(C)C(=O)c1cccc(-c2ccc(C3[C@@H]4CN(Cc5ccc6c(c5)OCO6)C[C@H]3N4)cc2)c1` (stereo not given in full) gave C diff HTS 9.6.
For CN1c2ccc(Br)cc2[C@@H]2[C@@H](CCN2C(=O)Nc2ccc(F)cc2)[C@@H]1CO the results were C diff HTS 15.3.
`COc1ccccc1C#Cc1ccc2c(c1)[C@H]1[C@H](CCN1C(=O)c1ccc(F)cc1)[C@@H](CO)N2` gave C diff HTS -100.8*.
COCC(=O)Nc1ccc2c(c1)[C@H]1C[C@@H](CC(=O)NCc3ccc(-c4ccccc4)cc3)O[C@H](CO)[C@H]1O2 was read as C diff HTS 2.7.
Fc1cccc(CN2[C@@H]3CNC[C@H]2C3c2ccc(-c3cccc(F)c3)cc2)c1 (stereo not given in full) was read as C diff HTS -98.9*!.
`C[C@H]1CN([C@@H](C)CO)C(=O)c2cccc(NC(=O)Nc3ccccc3)c2O[C@@H]1CN(C)Cc1ccc(-c2ccccc2)cc1` gave C diff HTS -0.4.
`Cc1noc(C)c1NC(=O)N(C)C[C@H]1Oc2ccc(NS(C)(=O)=O)cc2CC(=O)N([C@@H](C)CO)C[C@@H]1C` gave C diff HTS 1.9.
Screening C[C@H](CO)N1C[C@H](C)[C@@H](CN(C)Cc2ccc(C(=O)O)cc2)Oc2cc(/C=C/c3ccccc3)ccc2S1(=O)=O returned C diff HTS -3.1.
Screening CCCC#Cc1ccc(CC[C@H]2O[C@H]3CC[C@@H](CO)O[C@H]3C[C@H]2NS(=O)(=O)c2ccccc2)cc1 returned C diff HTS 16.9.
Screening Fc1ccc(CN2[C@@H]3CNC[C@H]2C3c2ccc(-c3ccccc3)cc2)cc1 (stereo not given in full) returned C diff HTS 13.1.
`O=C(NCC[C@@H]1CC[C@@H](NC(=O)C2CC2)[C@@H](CO)O1)Nc1ccc(C(F)(F)F)cc1` gave C diff HTS -84.7*.
`O=C(Nc1ccccc1)N1C[C@@H]2N[C@H](C1)C2c1ccc(-c2ccccc2F)cc1` (stereo not given in full) gave C diff HTS 39.3.
`C[C@@H]1CCCCO[C@H](CN(C)Cc2ccc3c(c2)OCO3)[C@@H](C)CN([C@H](C)CO)C(=O)c2cc(NC(=O)Nc3ccc(C(F)(F)F)cc3)ccc2O1` gave C diff HTS -52.7.
Fc1ccc(-c2ccc(C3[C@@H]4CN(Cc5cccc(F)c5)C[C@H]3N4)cc2)cc1 (stereo not given in full) was read as C diff HTS -99.0*.
Screening CCC(=O)NC[C@H]1N[C@H](CO)[C@@H]1c1ccc(C2=CCCC2)cc1 returned C diff HTS -4.2.

Compound activity deposited in PubChem by Broad Institute.
